Screening results as filed in PubChem.
ClpP mod = qHTS Assay for Activators of ClpP | 340,000 compounds, 1.9% hits | purified B. subtilis ClpP, FRET peptide cleavage, 20 min | Potency, µM (series often up to 57.5 µM), inactives show at the top dose activity change, negative = active; active means well fitted falling curve with a large enough effect; inconclusive means small, poorly fitted or top-dose-only effect; inactive means no such curve, though single readings can be large or run the other way; further: potency means the concentration at half of the fitted maximal effect; the source files actives as falling curves though it sought activators and does not explain the sign; nearly all actives have a fitted effect of over 65% in size
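Purified B. subtilis ClpP, 10 microg/mL final in Tris/HCl pH8 with KCl, BSA, glycerol and Tween-20, cleaved an Abz/nitrotyrosine-quenched decapeptide. Fluorescence (ex 320, em 430) was read at 0 and 20 min at room temperature. Delta was normalized to 5.8 microM ADEP and DMSO/no-enzyme controls.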
PKM2 act = activators of human pyruvate kinase M2 | P14618 | purified PKM2, Kinase-Glo ATP luminescence, activation; response scale: 0% is enzyme alone, no compound | Potency, µM (highest dose often 57.5 µM), without a hit: at the highest dose activation, hits mostly activators | 260,000 compounds, 0.34% hits; further: potency means the concentration at half of the fitted maximal effect; on the % scale 0 is the no-effect control and ±100 the full control effect; nearly all actives have a fitted effect of over 55% in size
Target sequence (P14618 whole entry, looked up): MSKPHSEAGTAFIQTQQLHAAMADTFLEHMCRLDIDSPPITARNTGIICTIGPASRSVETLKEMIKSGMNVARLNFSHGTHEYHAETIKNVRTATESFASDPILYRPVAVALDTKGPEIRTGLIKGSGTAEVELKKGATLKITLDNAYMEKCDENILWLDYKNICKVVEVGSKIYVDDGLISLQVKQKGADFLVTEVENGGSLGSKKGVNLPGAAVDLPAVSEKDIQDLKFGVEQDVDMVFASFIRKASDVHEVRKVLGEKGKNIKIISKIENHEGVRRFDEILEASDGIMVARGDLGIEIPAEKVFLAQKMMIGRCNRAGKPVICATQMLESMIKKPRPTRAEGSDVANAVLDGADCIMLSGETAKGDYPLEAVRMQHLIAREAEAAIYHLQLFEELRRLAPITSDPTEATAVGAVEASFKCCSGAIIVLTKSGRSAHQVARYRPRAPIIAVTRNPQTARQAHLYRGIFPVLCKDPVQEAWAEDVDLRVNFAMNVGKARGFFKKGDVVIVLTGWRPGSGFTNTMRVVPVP
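Purified hPK-M2 (>95% pure) converted ADP (0.1 mM final) to ATP with 0.5 mM PEP in 50 mM imidazole pH7.2, KCl, MgCl2, Tween 20, BSA; 1 h at room temperature. ATP detected by Kinase-Glo luminescence.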
IL-2 act = IL-2 activation. IL-2 activation reporter assay, cell-based qHTS; stimulated with anti-CD3/CD4/CD28 beads; in transgenic mouse T cells. activation, % (series mostly up to about 46 µM). 360,000 compounds, 0.065% hits. AID 652025; in the data active means activation above about 50%; inconclusive means mostly about 30% to 49%; further: 0% is about no effect
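Unstimulated transgenic mouse T cells, 750 per well, received compound and, after 60 minutes, anti-CD3/anti-CD4 bead plus anti-CD28 stimulation. EGFP and DsRed were quantified after 18 hours.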
a7 integrin act = integrin-mediated muscular dystrophy alleviation activation. alpha7betagal myoblasts, beta-gal FDG fluorescence, 48 h. Potency, µM (doses to about 38.3 µM), without a hit: top-dose activation, most hits filed as activators. 350,000 compounds, 0.064% hits. AID 624291;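 further: potency means the concentration at half of the fitted maximal effect; 100% = response of the positive control SU9516; nearly all actives have a fitted effect of over 60% in size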
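alpha7betagal+/- myoblasts (passage 13, 250/well) treated 48 h at 37C with compounds at 1:260 dilution of DMSO stock. Lysed, then beta-galactosidase activity read as FDG fluorescence (ex 480/em 540) after 30 min, with pre-read for autofluorescence.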
USP2a block = USP2a (human) protease inhibition. O75604. 330,000 compounds, 0.01% hits. Potency, µM (titrated, usually from 38.3 µM), for inactives: at the top dose activity change, negative = inhibition, hits mostly inhibitors. USP2 core, Ub-CHOP2 coupled fluorogenic reporter, 485/531;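 further: potency means the concentration at half of the fitted maximal effect; plate controls were DMSO wells for no effect and full inhibition by NEM control for full effect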
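Cell-free coupled assay: 10nM USP2 core preincubated 30min RT with compound in Tris-HCl pH 8.0/CaCl2/CHAPS buffer, then 25nM Ub-CHOP2 and 25nM reporter substrate; fluorescence (Ex 485/Em 531) read after 60min RT, normalized to NEM inhibition, concentration-response curves fitted.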
Pin1 inh = human Pin1 inhibition; Potency, µM (titrated, usually from 115 µM), for the others: at the top dose activity, negative = inhibition, actives largely listed as inhibitors; Q13526; 390,000 compounds, 0.009% hits; Pin1 FP peptide displacement, HiFluor488, 10 min; active means well fitted inhibition curve with a large enough effect in the polarisation, with a control signal flat, not every such curve was filed as active; inconclusive means small, poorly fitted or top-dose-only effect, or effect the other way, or a change in a side signal; inactive means no such curve, though single readings can be large or run the other way; the % refers to the polarisation; further: potency means the concentration at half of the fitted maximal effect; on the % scale 0 is the no-effect control and ±100 the full control effect
* hit, by the source's call; u = inconclusive; x = no result given; [ ] = remark or other dose. Shown are actives, neighbours in structure and some others; about 1.9% of the full set was active somewhere. Unless noted, the call rests on the fitted dose curve; in most records, active means well fitted curve in the direction sought with a large enough effect; inconclusive means small, poorly fitted or top-dose-only effect, or another doubt; inactive means no such curve, though single readings can be large; an effect the other way counts as inactive or inconclusive.

SMILES	ClpP mod	PKM2 act	IL-2 act	a7 integrin act	USP2a block	Pin1 inh
COc1ccccc1N1CCN(c2ncnc3c2c(-c2ccccc2)cn3-c2cccc(C)c2)CC1	11µM*	x	x	x	x	-8%
O=C(NC1CCCC1)c1ccccc1-c1ccccc1	32µM*	-4%	0	18%	1%	1%
CCCN1C(=O)/C(=C/c2ccc(C)o2)SC1=Nc1ccc(OCC)cc1	2%	13µM*	0	3%	-3%	1%
Oc1ccc(C(=S)N2CCCCC2)cc1	1%	-5%	0	-1%	-1%	-8%
CCOC(=O)c1c(NC(=O)Nc2ccccc2)sc(C)c1C	20µM*	2%	-3	u	3%	0%
CC(=O)NCC(=O)OCC(=O)c1ccc2ccccc2c1	28µM*	-3%	-2	-2%	5%	5%
CN1CCc2sc(NC(=O)Cc3ccccc3)c(C(=O)Nc3ccc(Cl)cc3)c2C1	x	x	x	x	x	23%
Cc1ccc(C)c(S(=O)(=O)c2cn(Cc3ccccc3)c3cc(N4CCCC4)c(F)cc3c2=O)c1	4%	x	x	x	x	18%
CCc1nc(SCC(=O)N2CCc3cc(OC)c(OC)cc3C2)c(C#N)cc1C	32µM*	x	-1	-21%	x	3%
O=C(COC(=O)c1ccc(C(F)(F)F)cc1)NC(=O)C1CCCCC1	-3%	x	x	x	x	-3%
N#CC1=C(N)C2=CCCC[C@H]2[C@H](c2ccc(Br)cc2)C1(C#N)C#N	7%	7.9µM*	-2	-26%	7%	u
O=C1NC(=O)c2c(NC(=O)C3CCCO3)cccc21 (stereo unspecified)	16µM*	10%	0	18%	x	2%
C=CCOC(=O)C1=C(C)Nc2nnnn2C1c1cccc(OC)c1OC (stereo unspecified)	-5%	3%	1	27%	-1%	6%
CNCC(=O)c1c[nH]c2ccccc12	0%	x	x	x	x	x
COc1cccc(CNc2nc3cc(-c4cccc(Cl)c4)sc3c(=O)n2C)c1	20µM*	x	1	x	x	x
COc1ccc(C(=O)N(Cc2ccccc2)Cc2ccccc2)c(O)c1	x	x	x	x	x	-2%
N#Cc1c(NCCO)nc(NCc2ccccc2)c2c1CCN(Cc1ccccc1)C2	10µM*	17%	0	-32%	3%	-1%
CCN1/C(=C/c2ccc3cc(C)cc(C)c3[n+]2CC)Sc2cc(C)ccc21	2%	5%	1	-46%	12%	u
Cc1sc(NC(=O)c2ccco2)c(C(c2ccccc2)N2CCC(C)CC2)c1C (stereo unspecified)	28µM*	6%	-4	11%	0%	5%
N#Cc1nc(-c2ccco2)oc1N1CCC(Cc2ccccc2)CC1	25µM*	-6%	0	-13%[7.66 µM]	-1%	2%
COc1ccc(-c2ccccc2C2C3C=CCCC3(C)C(=O)N2Cc2ccccc2)cc1 (stereo unspecified)	x	x	x	x	x	1%
O=C(CN1CCN(c2ccc(O)cc2)CC1)Nc1cc([N+](=O)[O-])ccc1Cl	16µM*	-2%	0	-24%	4%	-4%
CN1CCc2c(sc3c2C(=O)NC(c2ccccn2)N3)C1 (stereo unspecified)	16µM*	-22%	0	-11%	19%	u
O=C(CC1SC(=O)N(c2ccccc2)C1=O)Nc1ccccc1 (stereo unspecified)	4%	1%	-5	-8%	-2%	-14%
O=[N+]([O-])c1cc(S(=O)(=O)Oc2ccccc2)ccc1Cl	35µM*	x	-5	-55%	x	-7%
O=C(NN=C1C2CC3CC(C2)CC1C3)c1cc(Cl)ccc1O	28µM*	0%	2	7%	4%	2%
O=[S+]([O-])(c1ccc2c(c1)OCCO2)N1CCN([S+](=O)([O-])c2c(F)cc(Br)cc2F)CC1	x	x	x	x	x	3%
Cc1cc(Br)cc2c1N(Cc1ccccc1OC(C)C)C(=O)C2=O	-3%	x	x	x	x	-2%
